Measured values: ChEMBL document CHEMBL1201862, “PubChem BioAssay data set” (2004)
Hit rate of the full screen: of about 410,000 compounds, about 7,200 (1.8%) were called active. Another 7% or so got no clear call; they are omitted. No cut-off for these calls is given here. Shown is part of a subset that was picked to be rich in actives.

target: TAR DNA-binding protein 43 (Homo sapiens) (UniProt Q13148); assay: qHTS of TDP-43 Inhibitors.; type: functional
Sequence (Q13148 whole entry): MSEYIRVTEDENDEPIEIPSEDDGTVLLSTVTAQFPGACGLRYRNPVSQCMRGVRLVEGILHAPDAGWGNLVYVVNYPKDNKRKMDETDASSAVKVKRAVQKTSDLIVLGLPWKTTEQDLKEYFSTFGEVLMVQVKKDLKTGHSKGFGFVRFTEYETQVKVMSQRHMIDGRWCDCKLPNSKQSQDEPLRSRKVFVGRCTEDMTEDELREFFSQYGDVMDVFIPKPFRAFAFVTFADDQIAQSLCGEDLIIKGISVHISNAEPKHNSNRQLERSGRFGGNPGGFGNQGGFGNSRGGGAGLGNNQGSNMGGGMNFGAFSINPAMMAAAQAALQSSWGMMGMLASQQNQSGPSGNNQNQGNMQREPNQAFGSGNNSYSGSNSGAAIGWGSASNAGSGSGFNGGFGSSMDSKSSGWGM

| SMILES | Potency |
| --- | --- |
| O=C(O)Cc1ccccc1Nc1c(Cl)cccc1Cl | 15.8 µM (active) |
| COc1ccc(Cl)cc1NC(=O)C1CCCN(c2cc(C)nc3ncnn23)C1 (configuration not stated) | inactive |
| O=C(Nc1cccc(F)c1)c1ccc2c(c1)OCCO2 | inactive |
| COc1ccc(OCC(O)COc2ccc(C(=O)O)cc2)cc1 (configuration not stated) | 100 µM (active) |
| CCOc1cc(N2CCOCC2)c(OCC)cc1NC(=O)Cn1[nH]c(=O)c2ccccc2c1=O | 79.4 µM (active) |
| Cc1ccc(N(Cc2ccccc2)C(=O)c2cc(S(=O)(=O)N3CCOCC3)ccc2Cl)cc1 | inactive |
| Cc1ccc(-c2cc(C(=O)N3N=C(C(F)F)CC3(O)C(F)F)c3ccccc3n2)cc1C (configuration not stated) | inactive |
| O=C(N/N=C/c1ccc(O)c2ncccc12)c1cccc(Br)c1 | inactive |
| Clc1ccc(-c2nnc(COc3ncnc4ccccc34)o2)cc1 | inactive |
| CN(C(=O)COC(=O)c1cccnc1Nc1cccc(C(F)(F)F)c1)C1CCS(=O)(=O)C1 (configuration not stated) | inactive |
| COc1ccc2[nH]c3c(C)c4ccncc4c(C)c3c2c1 | inactive |
| O=C(Nc1ccccc1)c1ccccc1NS(=O)(=O)c1ccc(Cl)s1 | inactive |
